Results: PubChem BioAssay (NCI)
The panel holds about 83,000 compounds, 20% with a hit somewhere; the sample as a whole holds those more often.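 Interpretation: 100, growth as untreated; towards 0, rising growth inhibition; 0, no net growth; 0 to -100, cell death. Compounds scoring below 10 were considered active.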 The source made the active and inactive calls.

Key:
Assay in all cases: NCI-60 one-dose screen, 48 h (100 = growth as untreated, 0 = no growth, -100 = all killed)
SR leukemia = settings: 10 µM unless noted
RPMI-8226 leukemia = settings: 10 µM unless noted
OVCAR-8 ovarian = settings: 10 µM unless noted
OVCAR-5 ovarian = settings: 10 µM unless noted
SK-OV-3 ovarian = settings: 10 µM unless noted
IGROV1 ovarian = settings: 10 µM unless noted
OVCAR-3 ovarian = settings: 10 µM unless noted
HS 578T breast = settings: 10 µM
NCI/ADR-RES ovarian = settings: 10 µM unless noted
T-47D breast = settings: 10 µM unless noted
BT-549 breast = settings: 10 µM unless noted
MDA-MB-435 melanoma = settings: 10 µM unless noted
SW-620 colon = settings: 10 µM unless noted
MCF7 breast = settings: 10 µM unless noted
HCT-116 colon = settings: 10 µM unless noted
HCC-2998 colon = settings: 10 µM unless noted
KM12 colon = settings: 10 µM unless noted
OVCAR-4 ovarian = settings: 10 µM unless noted

Measured: growth

CC1C2CCC(C2)C1COCCOCCO (stereo not given)
inactive: SR leukemia 105% | RPMI-8226 leukemia 108% | OVCAR-8 ovarian 102% | OVCAR-5 ovarian 107% | SK-OV-3 ovarian 110% | IGROV1 ovarian 113% | OVCAR-3 ovarian 112% | HS 578T breast 110% | NCI/ADR-RES ovarian 104% | T-47D breast 98.7% | BT-549 breast 104% | MDA-MB-435 melanoma 110% | SW-620 colon 101% | MCF7 breast 105% | HCT-116 colon 108% | HCC-2998 colon 105% | KM12 colon 110%

COc1cc2c(cc1OC)C(=O)OC2
inactive: SR leukemia 106% | RPMI-8226 leukemia 367% | OVCAR-8 ovarian 101% | OVCAR-5 ovarian 100% | OVCAR-4 ovarian 108% | SK-OV-3 ovarian 124% | OVCAR-3 ovarian 110% | HS 578T breast 109% | NCI/ADR-RES ovarian 119% | T-47D breast 98.5% | BT-549 breast 118% | MDA-MB-435 melanoma 103% | SW-620 colon 104% | MCF7 breast 105% | HCT-116 colon 111% | HCC-2998 colon 118% | KM12 colon 113%

Cc1cc(C)cc(CCCCCCCCCCCCCCCCCC(=O)O)c1
inactive: SR leukemia 107% | RPMI-8226 leukemia 99.4% | OVCAR-8 ovarian 103% | OVCAR-5 ovarian 103% | OVCAR-4 ovarian 105% | SK-OV-3 ovarian 105% | IGROV1 ovarian 108% | OVCAR-3 ovarian 102% | T-47D breast 82.4% | BT-549 breast 103% | MDA-MB-435 melanoma 115% | SW-620 colon 108% | MCF7 breast 96.1% | HCT-116 colon 99.9% | HCC-2998 colon 102% | KM12 colon 106%

CCC1CCc2nc3sc(C(=O)Nc4cccc(F)c4)c(N)c3cc2C1 (stereo not given)
active: MDA-MB-435 melanoma -12.6%
inactive: SR leukemia 12.5% | RPMI-8226 leukemia 44.9% | OVCAR-8 ovarian 86.6% | OVCAR-5 ovarian 90.5% | OVCAR-4 ovarian 99.2% | SK-OV-3 ovarian 83.1% | IGROV1 ovarian 89.2% | NCI/ADR-RES ovarian 61.8% | T-47D breast 89.9% | BT-549 breast 88.1% | SW-620 colon 40.6% | MCF7 breast 12.6% | HCT-116 colon 60% | HCC-2998 colon 91.6% | KM12 colon 41.3%

CC(C)CC(NC(=O)C(CCCN=C(N)N)NC(=O)OCc1ccccc1)C(=O)NC(CNC(=O)/C=C/c1ccccc1)C(C)C (stereo not given)
inactive: SR leukemia 98.3% | RPMI-8226 leukemia 96% | OVCAR-8 ovarian 106% | OVCAR-5 ovarian 89.3% | OVCAR-4 ovarian 95.8% | SK-OV-3 ovarian 117% | IGROV1 ovarian 88.3% | OVCAR-3 ovarian 105% | T-47D breast 96.2% | BT-549 breast 107% | MDA-MB-435 melanoma 97.5% | SW-620 colon 105% | MCF7 breast 91% | HCT-116 colon 102% | HCC-2998 colon 137% | KM12 colon 105%

COC(=O)c1ccc(NC(N)=NCCC(C)(C)c2ccc(C(F)(F)F)cc2)nc1
inactive: OVCAR-8 ovarian 50.1% | OVCAR-5 ovarian 74.2% | OVCAR-4 ovarian 31.6% | SK-OV-3 ovarian 60.2% | IGROV1 ovarian 54.7% | HS 578T breast 75.5% | NCI/ADR-RES ovarian 36.6% | BT-549 breast 42.6% | MDA-MB-435 melanoma 50.1% | SW-620 colon 25%
active: SR leukemia -22.2% | RPMI-8226 leukemia -48.8% | T-47D breast -3.4% | HCT-116 colon 8.17% | HCC-2998 colon -54%

O=C(Nc1ccc2ncnc(Nc3ccc(F)c(Cl)c3)c2c1)c1cccs1
inactive: SR leukemia 11.3% | RPMI-8226 leukemia 53% | OVCAR-8 ovarian 66.2% | OVCAR-5 ovarian 76.1% | OVCAR-4 ovarian 47.1% | SK-OV-3 ovarian 54% | IGROV1 ovarian 38.7% | HS 578T breast 72.2% | NCI/ADR-RES ovarian 60.7% | T-47D breast 28.8% | BT-549 breast 68.3% | MDA-MB-435 melanoma 70.2% | SW-620 colon 93.2% | MCF7 breast 56.1% | HCT-116 colon 54.7% | HCC-2998 colon 99.2%

CCCCN(CCCC)CCC(=O)c1ccc(OC)c2ccccc12
inactive: SR leukemia 38.9% | RPMI-8226 leukemia 35.6% | OVCAR-8 ovarian 75.3% | OVCAR-5 ovarian 102% | OVCAR-4 ovarian 102% | SK-OV-3 ovarian 107% | OVCAR-3 ovarian 83% | HS 578T breast 106% | NCI/ADR-RES ovarian 107% | T-47D breast 41.4% | BT-549 breast 108% | MDA-MB-435 melanoma 83.3% | SW-620 colon 61.5% | MCF7 breast 15.1% | HCT-116 colon 72.1% | HCC-2998 colon 105% | KM12 colon 71.1%

COc1ccc(/C(=C\c2cc(OC)c(OC)c(OC)c2)C(=O)Nc2nc3ccc(Cl)cc3s2)cc1
inactive: SR leukemia 76.4% | RPMI-8226 leukemia 80.8% | OVCAR-8 ovarian 94.1% | OVCAR-5 ovarian 97.2% | OVCAR-4 ovarian 104% | SK-OV-3 ovarian 98.4% | IGROV1 ovarian 106% | HS 578T breast 100% | NCI/ADR-RES ovarian 92% | T-47D breast 86.7% | BT-549 breast 98.3% | MDA-MB-435 melanoma 100% | SW-620 colon 105% | MCF7 breast 98.9% | HCT-116 colon 86.8% | KM12 colon 94.2%

O=C(NC1CC1)c1ccc(-c2nc3ccc4[nH]ncc4c3c3c2CCCC3)cc1
inactive: SR leukemia 32.2% | RPMI-8226 leukemia 50.5% | OVCAR-8 ovarian 38.8% | OVCAR-5 ovarian 75.2% | OVCAR-4 ovarian 61.6% | IGROV1 ovarian 22.7% | OVCAR-3 ovarian 58% | NCI/ADR-RES ovarian 72.1% | BT-549 breast 29.5% | MDA-MB-435 melanoma 11.5% | SW-620 colon 18.7% | MCF7 breast 38.6% | HCT-116 colon 17% | HCC-2998 colon 51.1% | KM12 colon 24.4%
active: SK-OV-3 ovarian -7.43%

CCOC(=O)c1ccc(N(CCC(=O)O)C(C)=O)cc1
inactive: SR leukemia 129% | RPMI-8226 leukemia 110% | OVCAR-8 ovarian 104% | OVCAR-5 ovarian 102% | SK-OV-3 ovarian 114% | IGROV1 ovarian 103% | OVCAR-3 ovarian 120% | HS 578T breast 114% | NCI/ADR-RES ovarian 109% | T-47D breast 112% | BT-549 breast 94.9% | MDA-MB-435 melanoma 122% | SW-620 colon 106% | MCF7 breast 99.9% | HCT-116 colon 104% | HCC-2998 colon 113% | KM12 colon 117%

OC(c1cc2c(Cl)cc(Cl)cc2c2cc(C(F)(F)F)ccc12)C1CCCCN1 (stereo not given)
inactive: BT-549 breast 50.4%
active: SR leukemia -63.5% | RPMI-8226 leukemia -44.8% | OVCAR-8 ovarian -61% | OVCAR-5 ovarian -78.5% | SK-OV-3 ovarian -18.3% | IGROV1 ovarian -67.9% | OVCAR-3 ovarian -86% | HS 578T breast -56.1% | NCI/ADR-RES ovarian -60.4% | T-47D breast -78.5% | MDA-MB-435 melanoma -65.5% | SW-620 colon -74.4% | MCF7 breast -75.7% | HCT-116 colon -85.9% | KM12 colon -84.6%

CCCCNCCC(O)c1cc2ccc(C(F)(F)F)cc2c2cc(C(F)(F)F)ccc12 (stereo not given)
active: SR leukemia -70.2% | RPMI-8226 leukemia -42.8% | OVCAR-8 ovarian -77.3% | OVCAR-5 ovarian -79.9% | SK-OV-3 ovarian -34% | IGROV1 ovarian -60.9% | OVCAR-3 ovarian -84.8% | HS 578T breast -55.2% | NCI/ADR-RES ovarian -74.5% | T-47D breast -76.3% | BT-549 breast 4.84% | MDA-MB-435 melanoma -69.3% | SW-620 colon -76.2% | MCF7 breast -79.3% | HCT-116 colon -87.3% | HCC-2998 colon -78.5% | KM12 colon -85.2%

CC(C)(C)CC(C)(C)NCc1cc(C(C)(C)C)cc(CNC(C)(C)CC(C)(C)C)c1O
active: SR leukemia 1.23% | RPMI-8226 leukemia 8.02%
inactive: OVCAR-8 ovarian 86.4% | OVCAR-5 ovarian 68.6% | SK-OV-3 ovarian 81.3% | IGROV1 ovarian 61.1% | OVCAR-3 ovarian 79.2% | HS 578T breast 67.6% | NCI/ADR-RES ovarian 55% | T-47D breast 14.5% | MDA-MB-435 melanoma 81.5% | SW-620 colon 75.3% | MCF7 breast 31.6% | HCT-116 colon 26.1% | HCC-2998 colon 31.1% | KM12 colon 75%

CNCc1ccccc1CN(CC(=O)Nc1ccc2c(c1)CC1(C2)C(=O)Nc2ncccc21)C(=O)C(C)(C)C (stereo not given)
inactive: SR leukemia 110% | RPMI-8226 leukemia 106% | OVCAR-8 ovarian 98.9% | OVCAR-5 ovarian 109% | SK-OV-3 ovarian 108% | IGROV1 ovarian 92.4% | OVCAR-3 ovarian 114% | HS 578T breast 95.9% | NCI/ADR-RES ovarian 108% | T-47D breast 94.1% | BT-549 breast 96.3% | MDA-MB-435 melanoma 95.7% | SW-620 colon 97.4% | HCT-116 colon 105% | HCC-2998 colon 113% | KM12 colon 107%

OC(c1cc2cc(Cl)ccc2c2cc(C(F)(F)F)ccc12)C1CCCCN1 (stereo not given)
active: SR leukemia -75.3% | RPMI-8226 leukemia -48% | OVCAR-8 ovarian -74.6% | OVCAR-5 ovarian -77.8% | SK-OV-3 ovarian -0.379% | IGROV1 ovarian -67.4% | OVCAR-3 ovarian -94.8% | HS 578T breast -52.6% | NCI/ADR-RES ovarian -66.1% | T-47D breast -82.1% | MDA-MB-435 melanoma -66.1% | SW-620 colon -78.3% | HCT-116 colon -85.8% | HCC-2998 colon -86.9% | KM12 colon -90.9%
inactive: BT-549 breast 54.7%

O=C1c2ccccc2C2N1CCC1CCc3ccccc3N12 (stereo not given)
inactive: SR leukemia 114% | RPMI-8226 leukemia 105% | OVCAR-8 ovarian 101% | OVCAR-5 ovarian 92% | SK-OV-3 ovarian 109% | IGROV1 ovarian 99.8% | OVCAR-3 ovarian 115% | HS 578T breast 99.8% | NCI/ADR-RES ovarian 103% | T-47D breast 107% | BT-549 breast 88.1% | MDA-MB-435 melanoma 110% | SW-620 colon 102% | MCF7 breast 96.4% | HCT-116 colon 93.7% | HCC-2998 colon 110% | KM12 colon 108%

COc1ccc2c(c1)N(CCO)C1=C(C(=O)OC1)C2c1cccc(Br)c1 (stereo not given)
inactive: SR leukemia 17.8% | RPMI-8226 leukemia 18.5% | OVCAR-8 ovarian 14.6% | OVCAR-5 ovarian 32.1% | SK-OV-3 ovarian 28.5% | IGROV1 ovarian 11.2% | HS 578T breast 10.7% | NCI/ADR-RES ovarian 10.7% | T-47D breast 72% | BT-549 breast 15.9% | SW-620 colon 22.5% | MCF7 breast 16.1%
active: OVCAR-3 ovarian -51.6% | MDA-MB-435 melanoma -51% | HCT-116 colon 3.89% | KM12 colon -31.2%

C/C(CC(=O)NNc1ccc([N+](=O)[O-])cc1)=N\Nc1ccc([N+](=O)[O-])cc1
inactive: SR leukemia 46.9% | RPMI-8226 leukemia 72.1% | OVCAR-8 ovarian 81.3% | OVCAR-5 ovarian 48.8% | SK-OV-3 ovarian 90.6% | IGROV1 ovarian 78.3% | OVCAR-3 ovarian 73.7% | HS 578T breast 86.2% | NCI/ADR-RES ovarian 49.7% | T-47D breast 50% | BT-549 breast 99.6% | MDA-MB-435 melanoma 35.4% | SW-620 colon 48.6% | MCF7 breast 83.8% | HCT-116 colon 47.3% | HCC-2998 colon 74.5% | KM12 colon 25.4%
